About 79,000 compounds went through this panel and 15% of them were active in at least one assay; those are over-represented in the sample as a whole. The source made the active and inactive calls. No stated cut-off is given here; in the data, active means growth inhibition above about 70%; inactive means the rest.
What was measured:
[1] = NCI Yeast Anticancer Drug Screen. Data for the wt1 strain (AID 149);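 further: 0% = growth of vehicle-treated wt1 cultures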; conditions: S. cerevisiae wt1 strain (SPY 50644) growth inhibition, hits give high values
Outline: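 Compounds are added to wt1 yeast cultures. Growth is then measured. Inhibition is expressed relative to vehicle-treated controls.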

[2] = NCI Yeast Anticancer Drug Screen. Data for the rad50EPP+ strain (AID 151);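 further: 0% = growth of vehicle-treated control cultures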; conditions: S. cerevisiae rad50 mutant strain, hits give high values
Outline: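 In this screen, rad50EPP+ yeast were exposed to compounds. Growth inhibition was scored against vehicle-treated controls.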

[3] = NCI Yeast Anticancer Drug Screen. Data for the mgt1 strain (AID 153); conditions: S. cerevisiae mgt1 mutant growth inhibition, hits give high values
Outline: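 mgt1 strain exposed; growth vs vehicle control recorded as inhibition.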

[4] = NCI Yeast Anticancer Drug Screen. Data for the rad50 strain (AID 155);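 further: 0% = growth of vehicle-only cultures of the same strain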; conditions: S. cerevisiae rad50 strain growth inhibition, hits give high values
Outline: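 Inhibition values express reduced yeast growth in compound-treated cultures relative to vehicle-treated controls.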

[5] = NCI Yeast Anticancer Drug Screen. Data for the mec2-1 strain (AID 157); conditions: S. cerevisiae mec2-1 strain, hits give high values
Outline: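 Vehicle-treated cultures served as reference for growth inhibition of compound-exposed mec2-1 yeast.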

[6] = NCI Yeast Anticancer Drug Screen. Data for the rad14 strain (AID 159);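 further: 0% = growth of vehicle-treated control cultures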; conditions: S. cerevisiae rad14 strain growth inhibition, hits give high values
Outline: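 A mutant yeast strain defective in DNA damage repair is treated with compound; inhibition of its growth is scored against untreated, vehicle-exposed cultures.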

[7] = NCI Yeast Anticancer Drug Screen. Data for the sgs1 mgt1 strain (AID 161);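 further: 0% = growth of cultures given vehicle only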; conditions: S. cerevisiae sgs1 mgt1 strain, hits give high values
Outline: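 Mutant yeast exposed to compound; growth scored against vehicle-only wells.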

[8] = NCI Yeast Anticancer Drug Screen. Data for the CLN2oe strain (AID 163);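 further: 0% = growth of vehicle-only control cultures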; conditions: S. cerevisiae CLN2oe strain, hits give high values
Outline: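 Inhibition relative to vehicle-treated yeast is reported. Cells: strain with genetic alteration in cell-cycle control, grown with compound.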

[9] = NCI Yeast Anticancer Drug Screen. Data for the cln2 rad14 strain (AID 165);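 further: 0% = growth equal to vehicle treated cultures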; conditions: S. cerevisiae cln2 rad14 strain, hits give high values
Outline: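 Each compound was tested on cln2 rad14 yeast. Inhibition of growth was calculated against vehicle-exposed controls.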

[10] = NCI Yeast Anticancer Drug Screen. Data for the bub3 strain (AID 167); conditions: S. cerevisiae bub3 mutant strain, hits give high values
Outline: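 Steps: expose the mutant yeast strain to compound; grow alongside vehicle-treated cultures; measure growth; express inhibition against the vehicle cultures.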

[11] = NCI Yeast Anticancer Drug Screen. Data for the wt2 strain (AID 169);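 further: 0% = growth of vehicle-treated yeast cultures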; conditions: S. cerevisiae wt2 strain growth inhibition, hits give high values
Outline: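 Inhibition of yeast growth was determined after compound treatment, normalised to controls receiving only vehicle.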

[12] = NCI Yeast Anticancer Drug Screen. Data for the mlh1 strain (AID 171);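 further: 0% = growth of vehicle-treated control cultures of the same strain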; conditions: S. cerevisiae mlh1 strain growth inhibition, hits give high values
Outline: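 Vehicle-normalised growth inhibition of a repair- or checkpoint-altered yeast strain following compound treatment.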

[13] = NCI Yeast Anticancer Drug Screen. Data for the sgs1 strain (AID 173);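 further: 0% = growth of vehicle-only control cultures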; conditions: S. cerevisiae sgs1 mutant, hits give high values
Outline: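 Screen format: yeast with repair or checkpoint alterations, compound exposure, growth read relative to vehicle.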

[14] = NCI Yeast Anticancer Drug Screen. Data for the mlh1 rad18 strain (AID 175); conditions: S. cerevisiae mlh1 rad18 strain growth inhibition, hits give high values
Outline: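 Vehicle-treated cultures served as the reference for growth inhibition in a yeast strain carrying DNA damage repair alterations exposed to each compound.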

[15] = NCI Yeast Anticancer Drug Screen. Data for the rad18 strain (AID 177); conditions: S. cerevisiae rad18 mutant growth inhibition, hits give high values
Outline: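 Test articles were incubated with altered yeast defective in DNA damage repair. Results are given as inhibition of growth versus vehicle.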

[16] = at 5.0 µM (retest, dose inferred, filed as 0.5)
[17] = at 50.0 µM (retest, dose inferred, filed as 5.0)

Measured: growth inhibition

O=C(CCCN1CCC2(CC1)OC(=O)N(c1ccccc1)C2=O)c1ccccc1
inactive: [1]; at 1.2 µM 43% | [1]; at 3.7 µM 45% | [1]; at 11.0 µM 53% | [1]; at 33.0 µM 52% | [1]; at 100.0 µM 63% | [2]; at 1.2 µM 44% | [2]; at 3.7 µM 29% | [2]; at 11.0 µM 33% | [2]; at 33.0 µM 26% | [2]; at 100.0 µM 26% | [3]; at 1.2 µM 29% | [3]; at 3.7 µM 44% | [3]; at 11.0 µM 56% | [3]; at 33.0 µM 65% | [4]; at 1.2 µM 31% | [4]; at 3.7 µM 50% | [4]; [16] 31% | [4]; at 11.0 µM 60% | [4]; at 33.0 µM 65% | [4]; [17] 64% | [4]; at 100.0 µM 67% | [5]; at 1.2 µM 44% | [5]; at 3.7 µM 45% | [5]; [16] 37% | [5]; at 11.0 µM 60% | [5]; at 33.0 µM 61% | [5]; [17] 60% | [5]; at 50.0 µM 47.2% | [5]; at 100.0 µM 59% | [6]; at 1.2 µM 53% | [6]; at 3.7 µM 63% | [7]; [16] 48% | [7]; [17] 69% | [8]; at 1.2 µM 45% | [8]; at 3.7 µM 63% | [9]; [16] 64% | [9]; at 50.0 µM 65% | [10]; at 1.2 µM 20% | [10]; at 3.7 µM 29% | [10]; [16] 53% | [10]; at 11.0 µM 35% | [10]; at 33.0 µM 38% | [10]; [17] 67% | [10]; at 100.0 µM 50% | [11]; at 1.2 µM 7% | [11]; at 3.7 µM 24% | [11]; at 11.0 µM 32% | [11]; at 33.0 µM 38% | [11]; at 100.0 µM 40% | [12]; at 1.2 µM 35% | [12]; at 3.7 µM 66% | [13]; at 1.2 µM 53% | [13]; at 3.7 µM 67% | [14]; [16] 23% | [15]; at 1.2 µM 63%
active: [3]; at 100.0 µM 74% | [4]; at 50.0 µM 83.9% | [6]; at 11.0 µM 74% | [6]; at 33.0 µM 79% | [6]; at 100.0 µM 90% | [7]; at 50.0 µM 85.9% | [8]; at 11.0 µM 72% | [8]; at 33.0 µM 71% | [8]; at 100.0 µM 76% | [9]; [17] 85% | [10]; at 50.0 µM 79.4% | [12]; at 11.0 µM 71% | [12]; at 33.0 µM 70% | [12]; at 100.0 µM 73% | [13]; at 11.0 µM 71% | [13]; at 33.0 µM 72% | [13]; at 100.0 µM 75% | [14]; [17] 78% | [14]; at 50.0 µM 72.9% | [15]; at 3.7 µM 70% | [15]; at 11.0 µM 78% | [15]; at 33.0 µM 80% | [15]; at 100.0 µM 77%

— PubChem BioAssay (NCI)
